# Where “and” joins values, the source holds several entries; their conditions need not be identical. Equal entries are not always repeated. For some of these results: Entries with a potency or affinity are not part of this list. Calls of active or inactive are those of the source.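 The calls were made as follows, unless noted: active = thallium flux through the channel raised or lowered by more than 3 SD from vehicle-only wells, actives on both sides; inactive = the rest.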
# What was measured:
# [1] = polyglutamine-triggered caspase-3 activation inhibitors, cell-based (AID 1583); details: polyglutamine-induced caspase-3 activation, cell assay; stronger effect = higher value;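 tested at 10 µM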
# [2] = suppressors of polyQ aggregation in yeast, 75Q-TubU reporter (AID 1593); details: Yeast 75Q polyglutamine aggregation reporter
# [3] = rescue of polyQ-huntingtin neuronal dysfunction in worms, whole organism, C. elegans mechanosensory neurons, N-terminal huntingtin (AID 1599); details: touch response, stronger effect = higher value
# [4] = inhibitors of mitochondrial cytochrome c release, biochemical, purified mitochondria (AID 1603); details: stronger effect = lower value;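 also: mouse liver mitochondria challenged with calcium chloride; signal normalized to the plate average as 100%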
# [5] = inhibitors of polyQ protein aggregation (AID 1604); details: polyglutamine-induced protein aggregation inhibition assay; stronger effect = higher value; tested at 2.5 µM
# [6] = enhancers of glutamate uptake in motor neurons, MN-1 cell line (AID 1612); details: MN-1 motor neuron cells, stronger effect = higher value;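 also: tested at 1 µM final; 0% = mean of DMSO vehicle wells on each plate; positive means more glutamate uptake than control and negative means less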
# [7] = suppressors of polyglutamine aggregation in yeast, 75Q-TubH (AID 1616); details: S. cerevisiae 75Q-TubH polyglutamine aggregation suppression; stronger effect = higher value
# [8] = Cy5 fluorescence interference with SSB-bound oligo, artefact control for HCV NS3 helicase inhibitor project, biochemical, NIH Clinical Collection, E. coli SSB (AID 743268; call rule not given here)
# [9] = system: Hepatitis C virus NS3 helicase; experiment: HCV NS3 helicase inhibitors, primary screen, biochemical, fluorescence polarization, NIH Clinical Collection (AID 743270; call rule not given here); details: NS3 helicase binding to Cy5-dT15 DNA, stronger effect = higher value, concentration not given here
# [10] = molecular target: Single-stranded DNA-binding protein (Escherichia coli (strain K12)) (UniProt P0AGE0); experiment: E. coli SSB displacement from DNA, counter-screen for HCV NS3 helicase inhibitor project, biochemical, fluorescence polarization, NIH Clinical Collection (AID 743271; in the data active = inhibition above about 28%); details: stronger effect = higher value, concentration not given here
# [11] = fluorescence interference in NS3h assay format, artefact control for HCV NS3 helicase inhibitor project, biochemical, NIH Clinical Collection (AID 743272; call rule not given here;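 also: HCV NS3 helicase with a Cy5 labelled single stranded DNA probe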); details: fluorescence interference counterscreen, stronger effect = lower value
# [12] = viability rescue of complex I mutant cybrids, primary screen, cell-based, galactose medium, ATP luminescence (AID 1645843;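 active = z-score of at least 1.8 in each of two replicates, scored against plate mean and spread of sample wells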;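 also: positive z means more ATP and so rescue of galactose-driven cybrid death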); details: complex I mutant cybrid cells, 72 h, stronger effect = higher value
# F380Y/beta4 = experiment: modulators of BK channel variants, profiling panel, selectivity assay, cell-based, U2OS BacMam, thallium flux, beta subunits (AID 1259406); details: at 30 µM;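 also: initial slope of Thallos dye fluorescence rise after thallium is added; log ratio against the mean of 0.3% DMSO vehicle wells on the same plate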
# [13] = molecular target: Calcium-activated potassium channel subunit alpha-1 (Homo sapiens) + Leucine-rich repeat-containing protein 26 (Homo sapiens) (UniProt Q12791+Q2I0M4); experiment: as above; details: F380Y/Slo1WT/gamma1, at 30 µM
# Calcium-activated potassium channel subunit alpha-1 (Homo sapiens) + Leucine-rich repeat-containing protein 26 (Homo sapiens), sequence (Q2I0M4 whole entry, looked up, one chain of several): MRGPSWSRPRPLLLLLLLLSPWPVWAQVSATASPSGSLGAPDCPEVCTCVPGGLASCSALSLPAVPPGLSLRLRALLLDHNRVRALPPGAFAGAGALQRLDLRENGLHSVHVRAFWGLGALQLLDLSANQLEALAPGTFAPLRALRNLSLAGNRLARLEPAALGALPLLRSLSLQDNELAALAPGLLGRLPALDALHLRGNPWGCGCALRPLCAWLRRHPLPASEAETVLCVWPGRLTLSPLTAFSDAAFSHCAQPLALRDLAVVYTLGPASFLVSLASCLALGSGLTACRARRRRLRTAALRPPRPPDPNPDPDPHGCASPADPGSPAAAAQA
# R275C = experiment: as above; details: at 30 µM
# R275C/beta1 = experiment: as above; details: at 30 µM
# R275C/beta2Delta = experiment: as above; details: at 30 µM
# R275C/beta4 = experiment: as above; details: at 30 µM
# R275C/Slo1WT/beta2 = experiment: as above; details: at 30 µM
# [14] = LFS_MB_P medulloblastoma growth inhibition, cell-based, chromothripsis tumors, cisplatin or BGB combos (AID 1671449; in the data active = inhibition above about 80%;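 also: cells exposed for 96 hours; 0% = vehicle DMSO and 100% = killing by high DMSO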); details: LFS_MB_P medulloblastoma cells
compound,measurement,setting,value
CCCCNc1cc(C(=O)O)cc(S(N)(=O)=O)c1Oc1ccccc1,inhibition,[1],4.16%
same,score,[2],1.19
same,rescue above control,[3],-11.4
same,cytochrome c release ratio,[4],1.53
same,inhibition of aggregation,[5],71.8%
same,glutamate uptake change,[6],-4.68%
same,aggregation suppression score,[7],1.32
same,fluorescence ratio,[8],1.02 (inactive)
same,inhibition,[9],-5.91% (inactive)
same,inhibition,[10],-2.76% (inactive)
same,fluorescence ratio,[11],0.97 (inactive)
same,z-score,[12],0.145 (inactive) and 0.39 (inactive) and 0.32 (inactive)
same,log fold change Tl+ flux,F380Y/beta4,-0.00421 (inactive)
same,log fold change Tl+ flux,[13],-0.0253 (inactive)
same,log fold change Tl+ flux,R275C,-0.00799 (inactive)
same,log fold change Tl+ flux,R275C/beta1,0.0319 (inactive)
same,log fold change Tl+ flux,R275C/beta2Delta,-0.0196 (inactive)
same,log fold change Tl+ flux,R275C/beta4,0.0225 (inactive)
same,log fold change Tl+ flux,R275C/Slo1WT/beta2,0.0333 (inactive)
CCCc1nc2c(C)cc(-c3nc4ccccc4n3C)cc2n1Cc1ccc(-c2ccccc2C(=O)O)cc1,fluorescence ratio,[8],1.02 (inactive)
same,inhibition,[9],17% (active)
same,inhibition,[10],16.8% (inactive)
same,fluorescence ratio,[11],1.04 (inactive)
same,z-score,[12],1.57 (inactive) and -0.14 (inactive)
same,log fold change Tl+ flux,F380Y/beta4,-0.000976 (inactive)
same,log fold change Tl+ flux,[13],0.054 (inactive)
same,log fold change Tl+ flux,R275C,-0.0814 (inactive)
same,log fold change Tl+ flux,R275C/beta1,-0.0256 (inactive)
same,log fold change Tl+ flux,R275C/beta2Delta,-0.00129 (inactive)
same,log fold change Tl+ flux,R275C/beta4,0.033 (inactive)
same,log fold change Tl+ flux,R275C/Slo1WT/beta2,0.0168 (inactive)
CCCc1cc(=O)[nH]c(=S)[nH]1,inhibition,[1],-28.5%
same,score,[2],1.06
same,rescue above control,[3],-2.2
same,cytochrome c release ratio,[4],1.02
same,inhibition of aggregation,[5],48%
same,glutamate uptake change,[6],4.57%
same,aggregation suppression score,[7],1.14
same,fluorescence ratio,[8],1.04 (inactive)
same,inhibition,[9],-1.36% (inactive)
same,inhibition,[10],0.29% (inactive)
same,fluorescence ratio,[11],0.97 (inactive)
same,z-score,[12],0.835 (inactive)
same,log fold change Tl+ flux,F380Y/beta4,0.0238 (inactive)
same,log fold change Tl+ flux,[13],0.00637 (inactive)
same,log fold change Tl+ flux,R275C,-0.0214 (inactive)
same,log fold change Tl+ flux,R275C/beta1,-0.00439 (inactive)
same,log fold change Tl+ flux,R275C/beta2Delta,-0.0158 (inactive)
same,log fold change Tl+ flux,R275C/beta4,-0.0141 (inactive)
same,log fold change Tl+ flux,R275C/Slo1WT/beta2,0.0488 (inactive)
CC1=NS(=O)(=O)c2cc(Cl)ccc2N1,fluorescence ratio,[8],1 (inactive)
same,inhibition,[9],5.94% (inactive)
same,inhibition,[10],4.52% (inactive)
same,fluorescence ratio,[11],0.99 (inactive)
same,log fold change Tl+ flux,F380Y/beta4,-0.0353 (inactive)
same,log fold change Tl+ flux,[13],-0.0135 (inactive)
same,log fold change Tl+ flux,R275C,-0.00922 (inactive)
same,log fold change Tl+ flux,R275C/beta1,0.0109 (inactive)
same,log fold change Tl+ flux,R275C/beta2Delta,0.00734 (inactive)
same,log fold change Tl+ flux,R275C/beta4,0.0187 (inactive)
same,log fold change Tl+ flux,R275C/Slo1WT/beta2,0.0541 (inactive)
O=C(O)CCCc1ccccc1,fluorescence ratio,[8],0.99 (inactive)
same,inhibition,[9],-2.27% (inactive)
same,inhibition,[10],1.05% (inactive)
same,fluorescence ratio,[11],0.92 (inactive)
same,z-score,[12],-0.305 (inactive) and -0.05 (inactive) and 0.3 (inactive)
same,inhibition,"[14]; at 0.5 µM, stronger effect = higher value",-32.4% (inactive)
same,inhibition,"[14]; measured here: combination with BGB IC20, at 0.005 µM",-18.8%
same,inhibition,"[14]; measured here: combination with BGB IC40, at 0.005 µM",-12.3%
same,inhibition,"[14]; measured here: combination with BGB IC40, at 0.05 µM",-22.2%
same,inhibition,"[14]; measured here: combination with cisplatin, at 0.5 µM, stronger effect = higher value",-35%
same,inhibition,"[14]; measured here: combination with cisplatin, at 5 µM, stronger effect = higher value",-11.6%
same,log fold change Tl+ flux,F380Y/beta4,0.0283 (inactive)
same,log fold change Tl+ flux,[13],0.00509 (inactive)
same,log fold change Tl+ flux,R275C,-0.048 (inactive)
same,log fold change Tl+ flux,R275C/beta1,0.0568 (inactive)
same,log fold change Tl+ flux,R275C/beta2Delta,-0.0698 (inactive)
same,log fold change Tl+ flux,R275C/beta4,0.032 (inactive)
same,log fold change Tl+ flux,R275C/Slo1WT/beta2,0.0104 (inactive)
O=C(O)c1cccnc1,inhibition,[1],1.52%
same,score,[2],1.31
same,rescue above control,[3],2.74
same,cytochrome c release ratio,[4],0.86
same,inhibition of aggregation,[5],67.8%
same,glutamate uptake change,[6],-8.8%
same,aggregation suppression score,[7],1.88
same,fluorescence ratio,[8],1.05 (inactive)
same,fluorescence ratio,[11],0.99 (inactive)
same,z-score,[12],0.63 (inactive)
same,log fold change Tl+ flux,F380Y/beta4,0.0275 (inactive)
same,log fold change Tl+ flux,[13],-4.3e-05 (inactive)
same,log fold change Tl+ flux,R275C,0.0183 (inactive)
same,log fold change Tl+ flux,R275C/beta1,-0.00198 (inactive)
same,log fold change Tl+ flux,R275C/beta2Delta,0.0288 (inactive)
same,log fold change Tl+ flux,R275C/beta4,0.0274 (inactive)
same,log fold change Tl+ flux,R275C/Slo1WT/beta2,-0.00368 (inactive)
COc1ccccc1OCCNCC(O)COc1cccc2[nH]c3ccccc3c12 (stereo not given),fluorescence ratio,[8],0.92 (inactive)
same,inhibition,[9],1.19% (inactive)
same,inhibition,[10],6.83% (inactive)
same,fluorescence ratio,[11],0.94 (inactive)
same,log fold change Tl+ flux,F380Y/beta4,0.358 (active)
same,log fold change Tl+ flux,[13],0.204 (active)
same,log fold change Tl+ flux,R275C,-0.174 (active)
same,log fold change Tl+ flux,R275C/beta1,0.386 (active)
same,log fold change Tl+ flux,R275C/beta2Delta,0.0657 (inactive)
same,log fold change Tl+ flux,R275C/beta4,0.216 (active)
same,log fold change Tl+ flux,R275C/Slo1WT/beta2,0.0443 (inactive)
CC1Cc2ccccc2N1NC(=O)c1ccc(Cl)c(S(N)(=O)=O)c1 (stereo not given),inhibition,[1],11.1%
same,score,[2],1.1
same,rescue above control,[3],19
same,cytochrome c release ratio,[4],0.89
same,inhibition of aggregation,[5],85.9%
same,glutamate uptake change,[6],-15%
same,aggregation suppression score,[7],1.3
same,fluorescence ratio,[8],0.31 (active)
same,inhibition,[9],0.45% (inactive)
same,inhibition,[10],1.05% (inactive)
same,fluorescence ratio,[11],0.97 (inactive)
same,z-score,[12],0.635 (inactive) and 0.155 (inactive)
same,log fold change Tl+ flux,F380Y/beta4,0.0552 (inactive)
same,log fold change Tl+ flux,[13],-0.0185 (inactive)
same,log fold change Tl+ flux,R275C,0.0209 (inactive)
same,log fold change Tl+ flux,R275C/beta1,0.0126 (inactive)
same,log fold change Tl+ flux,R275C/beta2Delta,-0.00869 (inactive)
same,log fold change Tl+ flux,R275C/beta4,0.00861 (inactive)
same,log fold change Tl+ flux,R275C/Slo1WT/beta2,-0.000687 (inactive)
CC(COc1ccccc1)N(CCCl)Cc1ccccc1 (stereo not given),inhibition,[1],31.4%
same,score,[2],0.5
same,rescue above control,[3],11.3
same,cytochrome c release ratio,[4],4.04
same,inhibition of aggregation,[5],33.3%
same,glutamate uptake change,[6],18.7%
same,aggregation suppression score,[7],0.789
same,fluorescence ratio,[8],1.06 (inactive)
same,inhibition,[9],-5% (inactive)
same,inhibition,[10],-0.48% (inactive)
same,fluorescence ratio,[11],0.95 (inactive)
same,z-score,[12],-0.605 (inactive) and -1.23 (inactive)
same,log fold change Tl+ flux,F380Y/beta4,-0.0516 (inactive)
same,log fold change Tl+ flux,[13],-0.0217 (inactive)
same,log fold change Tl+ flux,R275C,-0.0819 (inactive)
same,log fold change Tl+ flux,R275C/beta1,0.0364 (inactive)
same,log fold change Tl+ flux,R275C/beta2Delta,-0.0434 (inactive)
same,log fold change Tl+ flux,R275C/beta4,0.0533 (inactive)
same,log fold change Tl+ flux,R275C/Slo1WT/beta2,-0.0106 (inactive)

# Reference: PubChem BioAssay
